Screening results as filed in PubChem BioAssay.
Shown are actives, neighbours in structure and some others; about 1.8% of the full set was active somewhere.
PrPC surface inh: cell surface PrPC inhibition, primary TR-FRET screen | 370,000 compounds, 0.43% hits | TR-FRET read-out | inhibition, % at 13.8 µM | AID 720596 | P04156; in the data active = inhibition above about 24%
VHR inh abs: DUSP3 (human) phosphatase inhibition; recombinant VHR phosphatase, pNPP absorbance; 290,000 compounds, 0.52% hits; inhibition, % at 13.3 µM; AID 1654; in the data active = inhibition above about 50%
Target sequence (P51452 whole entry, looked up): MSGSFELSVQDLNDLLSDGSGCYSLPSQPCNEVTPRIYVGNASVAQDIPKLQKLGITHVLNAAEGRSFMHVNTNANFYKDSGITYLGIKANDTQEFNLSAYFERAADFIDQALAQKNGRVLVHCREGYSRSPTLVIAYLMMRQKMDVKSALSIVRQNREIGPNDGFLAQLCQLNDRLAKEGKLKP
PfHsp40 rescue: rescue of PfHsp40-mediated yeast toxicity | S. cerevisiae expressing PfHsp40, growth rescue, ATP luminescence | growth rescue, % at 12.5 µM | 340,000 compounds, 0.68% hits | AID 504582; in the data active = growth rescue above about 28%, passing the limit was not always enough;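 also: yeast W303a lacking pdr1 and pdr3 grown in galactose medium; growth measured after three days at 30 °C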
ugtP null kill: compounds lethal to S. aureus RN4220 ugtP deletion mutant | OD600 growth, 16 h | growth inhibition, % (no concentration beside the values) | 330,000 compounds, 0.54% hits | AID 1259309; in the data active = growth inhibition above about 68%
Sa RN4220 lethal: S. aureus RN4220 growth inhibition | OD600, 16 h | inhibition, % (no concentration beside the values) | 330,000 compounds, 0.33% hits; in the data active = inhibition above about 85%
A number is an active result; – = inactive; · = not tested or not shown.

SMILES	PrPC surface inh	VHR inh abs	PfHsp40 rescue	ugtP null kill	Sa RN4220 lethal
O=C(NC(c1ccccc1)C1CC1C(=O)O)OCc1ccccc1 (stereo not given)	·	·	·	–	–
O=C(O)Cn1c(-c2ccccc2)nc2ccccc21	–	51	–	–	–
Clc1ccc(CCNc2nc3ccccc3s2)cc1	–	–	217.4	–	–
CCC1Sc2ccc(S(=O)(=O)Nc3ccc(OC)cc3)cc2NC1=O (stereo not given)	–	–	–	93.1	95.7
O=C(O)CN1C(=O)/C(=C\c2cc(Br)ccc2OCc2ccc(Cl)cc2)SC1=S	–	57	–	–	–
O=C(NCC(=O)N(c1ccc(F)cc1)C(C(=O)NC1CCCC1)c1cccnc1)c1cccs1 (stereo not given)	–	–	–	–	–
CN(C)c1ccc(-n2cccc2/C=C/[N+](=O)[O-])cc1	–	–	230.4	·	·
CC1CN(S(=O)(=O)c2c(F)cccc2F)CCN1S(=O)(=O)c1ccc2c(c1)OCCO2 (stereo not given)	·	·	·	–	–
CC1=NN(C(N)=S)C(=O)C1N=Nc1cccc(Cl)c1C (stereo not given)	–	–	104.1	–	–
Cc1ccc(C2NC(=O)c3c(sc(C)c3C)N2)c(O)c1 (stereo not given)	–	51.2	–	–	–
Oc1ccc(/C=N/N(Cc2ccccc2)c2ccccc2)c(O)c1O	–	–	42	·	·
O=S1(=O)CCOCC(Cc2ccccc2)N1Cc1ccccc1 (stereo not given)	·	·	·	–	–
CC(=NNc1nc(-c2ccccc2)cs1)c1cccs1	·	·	·	–	–
Cc1cccc2c1ncc1c(=O)n(-c3ccccc3)[nH]c12	–	57	–	–	–
CCOC(=O)c1csc(NC(=O)c2ccccc2)n1	–	–	–	–	–
COc1ccccc1-c1cc(C(F)(F)F)nc(N2CCCC2)n1	–	–	–	86	–
Cc1ccc(CNC(=O)c2ccccc2NC(=O)CN2CCN(C)CC2)cc1	–	56.2	–	–	–
N#CNC(=Nc1cccc(F)c1)SCc1cccc(F)c1	–	–	–	–	–
COc1ccc(-c2n[nH]c(C(F)(F)F)c2-c2cc3ccccc3o2)c(O)c1	–	–	–	100	100
CN(c1ccccc1)S(=O)(=O)c1ccc(C(=O)Nc2nnc(-c3ccc(F)cc3)o2)cc1	·	–	·	99.9	99.6
CCOC(=O)c1ccc(N2C(=O)CC(N3CCN(Cc4ccccc4)CC3)C2=O)cc1 (stereo not given)	–	–	–	–	–
CSc1ccc(CN(C)CC(=O)N(C)CC(=O)Nc2ccccc2Br)cc1	–	·	–	–	–
Oc1cccc(/C=N/N(Cc2ccccc2)c2ccccc2)c1	–	–	345	·	·
CCN(C[C@H]1N[C@@](Cc2ccccc2)(C(=O)OC)[C@H]2C(=O)N(Cc3ccccc3)C(=O)[C@@H]12)C(=O)Nc1ccc(C(F)(F)F)cc1	–	·	–	100	100
c1ccc(N(c2ccccc2)c2nc(N3CCCC3)nc(-n3ccnc3)n2)cc1	–	–	–	–	–
SMILES	PrPC surface inh	VHR inh abs	PfHsp40 rescue	ugtP null kill	Sa RN4220 lethal
Cc1ccc(-c2c[n+](CC(=O)OCc3ccccc3)c3n2CCC3)cc1	–	–	–	–	–
O=C(NN=Cc1ccc([N+](=O)[O-])o1)c1ccccc1NS(=O)(=O)c1cccs1	·	·	·	100	100
COc1c(N2CCNC(C)C2)c(F)cc2c(=O)c(C(=O)O)cn(C3CC3)c12 (stereo not given)	·	·	·	100	100
CC1CN(C(C)CO)C(=O)c2cccc(NC(=O)c3ccncc3)c2OC1CN(C)C(=O)Nc1ccc2c(c1)OCO2 (stereo not given)	·	·	·	–	–
CC(C)Oc1cc(C(=O)N2CCC(N3CCCCC3)CC2)ccc1Nc1nnc(Cl)c(Nc2ccccc2S(C)(=O)=O)n1	·	·	–	·	·
O=C(CN1CCN(c2ccc(O)cc2)CC1)Nc1cc(S(=O)(=O)N2CCCCC2)ccc1Cl	–	56	–	–	–
Cn1c(=O)c(C(=O)NC2CCCCCC2)c(O)c2ccccc21	–	59.7	–	–	–
C=CCN(c1ccccc1)S(=O)(=O)c1cccc(C(=O)O)c1	–	–	–	–	–
O=C(COc1ccc(Cl)cc1)Nc1ncc([N+](=O)[O-])s1	–	–	–	98	100
COc1ccc(-n2nnnc2S(=O)(=O)Cc2ccc(C(=O)O)cc2)cc1	–	–	–	95	–
COc1ccccc1OC(=O)c1cc2ccccc2oc1=O	–	–	–	–	–
CCCn1c(=O)c(C(=O)Nc2ccccc2)c(O)c2ccccc21	–	–	–	–	–
COC(=O)C1=C(c2ccc(OCc3ccccc3)cc2)CC2CCC1N2C(=O)NCc1ccccc1 (stereo not given)	·	·	·	–	–
CCC(Oc1ccc(Br)cc1Cl)C(=O)Nc1nnc(C2CC2)s1 (stereo not given)	–	–	60	–	–
NC1C(O)OC(CO)C(O)C1O (stereo not given)	·	·	·	–	–
CCOC(=O)[C@]12Cc3cc(C)ccc3[C@H]1N(C1CCCCC1)C(=O)c1ccccc12	38.4	·	·	·	·
COC(=O)[C@@H](NC(=O)NCc1ccc(F)cc1)C(C)C	–	–	–	–	–
COc1ccc(-c2oc3cccnc3c2C=Cc2ccc(OC)c(OC)c2)cc1	·	·	·	–	–
Cc1ccc(S(=O)(=O)c2cnc3cc(C)nn3c2N)cc1	–	–	31.7	–	–
O=C1CSC(c2ccc([N+](=O)[O-])cc2)N1c1ccc(O)cc1 (stereo not given)	–	57	–	–	–
Cn1c(NC(=O)C=Cc2c(F)cccc2Cl)cc(=O)n(C)c1=O	·	·	·	–	–
O=C(COC(=O)c1ccc(Cl)nc1)Nc1cc(S(=O)(=O)N2CCCCC2)ccc1Cl	–	–	173	–	–
CC1CCCN(CCCNC(=O)c2ccc(CS(=O)(=O)Cc3cccc(Cl)c3)o2)C1 (stereo not given)	–	–	–	–	–
CC(Cc1ccccc1)C(=O)NC(CO)Cc1ccccc1 (stereo not given)	·	·	·	–	–
O=C1C=C(NCc2ccccc2)c2ccccc2C1=O	–	–	–	91.5	92.0
SMILES	PrPC surface inh	VHR inh abs	PfHsp40 rescue	ugtP null kill	Sa RN4220 lethal
Cc1cccc(-c2cc(=O)c(C(=O)O)cn2-c2ccc(F)cc2F)c1	–	–	–	–	–
O=C(COC(=O)C12CC3CC(CC(C3)C1)C2)Nc1nccs1	–	52.0	–	–	–
Cc1cccc(C)c1NC(=S)NC(C)CCc1ccccc1 (stereo not given)	–	60	–	–	–
CCCc1noc2c1C(=NO)CC(c1ccccc1)C2 (stereo not given)	·	·	·	–	–
C/C(C=NNC(=O)c1cc(-c2cccnc2)nc2c1c(C)nn2-c1ccccc1)=C\c1ccccc1	·	·	·	–	–
Cn1c(-c2ccccc2)c(C(=O)CCl)c2ccccc21	–	–	–	–	–
C=CCc1cccc2cc(C(=O)Nc3ccc(CC(=O)O)cc3)c(=O)oc12	–	52.1	–	–	–
